Data: PubChem BioAssay (NCATS)
Inconclusive results are not listed. Active and inactive are the calls of the source. The call rests on the fitted dose curve; in most records, active means well fitted curve in the direction sought with a large enough effect; inconclusive means small, poorly fitted or top-dose-only effect, or another doubt; inactive means no such curve, though single readings can be large; an effect the other way counts as inactive or inconclusive.

Target: Ubiquitin carboxyl-terminal hydrolase 1 (Homo sapiens) (UniProt O94782)
Test: Inhibitors of USP1/UAF1: Pilot qHTS (AID 504865); further: nearly all actives have a fitted effect of over 35% in size; further: potency means the concentration at half of the fitted maximal effect;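 on activity change, negative = inhibition: rhodamine fluorescence freed from ubiquitin-rhodamine substrate followed over time; top concentration of the series differs between compounds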
Conditions: purified USP1/UAF1, Ub-rhodamine cleavage fluorescence; series mostly up to 114 µM; activity change, negative = inhibition: at the top concentration
Summary of the method: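 USP1/UAF1 complex at 1 nM preincubated 15 min at room temperature with compound, then Ub-Rho substrate added at 150 nM final. Fluorescence (480/540 nm) read kinetically in 50 mM HEPES pH 7.8, 0.5 mM EDTA, 1 mM TCEP, 0.1 mg/ml BSA, 0.01% Tween-20.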
On the % scale 0 is the no-effect control and ±100 the full control effect.

Sequence of Ubiquitin carboxyl-terminal hydrolase 1 (Homo sapiens) (O94782 whole entry, looked up): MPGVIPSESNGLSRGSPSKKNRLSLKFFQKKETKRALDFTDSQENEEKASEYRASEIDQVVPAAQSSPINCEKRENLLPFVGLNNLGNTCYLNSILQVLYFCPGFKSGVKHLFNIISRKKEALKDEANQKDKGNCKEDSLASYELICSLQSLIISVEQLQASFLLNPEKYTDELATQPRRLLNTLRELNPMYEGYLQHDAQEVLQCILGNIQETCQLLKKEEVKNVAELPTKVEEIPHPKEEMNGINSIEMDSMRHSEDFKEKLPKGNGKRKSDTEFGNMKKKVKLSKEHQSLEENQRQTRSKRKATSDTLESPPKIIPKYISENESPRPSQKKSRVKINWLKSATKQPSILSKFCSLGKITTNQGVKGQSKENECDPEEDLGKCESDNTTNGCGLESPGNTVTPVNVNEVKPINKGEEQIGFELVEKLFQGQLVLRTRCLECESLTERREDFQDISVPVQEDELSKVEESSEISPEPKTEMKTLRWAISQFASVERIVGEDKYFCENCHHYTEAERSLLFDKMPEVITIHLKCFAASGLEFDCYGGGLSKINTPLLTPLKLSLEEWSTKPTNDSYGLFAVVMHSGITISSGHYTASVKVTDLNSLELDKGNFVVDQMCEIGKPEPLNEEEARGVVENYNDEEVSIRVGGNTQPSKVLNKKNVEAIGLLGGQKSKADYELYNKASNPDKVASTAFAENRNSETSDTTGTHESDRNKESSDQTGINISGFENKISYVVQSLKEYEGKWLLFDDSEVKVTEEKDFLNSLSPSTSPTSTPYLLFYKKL

SMILES	Potency	activity change, negative = inhibition
O=c1n(CCCN2CCN(c3cccc(Cl)c3)CC2)nc2ccccn12	inactive	–
C1COC(NC(C2CC2)C2CC2)=N1	inactive	–
CC(C)C[C@H](NC(=O)[C@@H](O)[C@H](N)Cc1ccccc1)C(=O)O	inactive	–
Cn1cnc([N+](=O)[O-])c1Sc1ncnc2nc[nH]c12	inactive	–
NS(=O)(=O)c1cc2c(cc1Cl)NC=NS2(=O)=O	inactive	–
NC[C@H](O)c1ccc(O)c(O)c1	–	1.91% (inactive)
N=c1nc(N2CCCCC2)cc(N)n1O	inactive	–
CC(C)(Sc1ccc(CCN(CCCCC2CCCCC2)C(=O)NC2CCCCC2)cc1)C(=O)O	44.7 µM (active)	–
C[C@]12CCC(=O)C=C1CC[C@@H]1[C@@H]2[C@@H](O)C[C@@]2(C)[C@H]1CC[C@]2(O)C(=O)CO	–	-4.62% (inactive)
Clc1cccc(Cl)c1NC1=NCCN1	inactive	–
NC(N)=NC(=O)c1nc(Cl)c(N)nc1N	inactive	–
O=NN(CCCl)C(=O)NCCCl	inactive	–
NC(=O)c1cnccn1	–	0.65% (inactive)
CCCC(CCC)C(=O)O	inactive	–
Nc1nc2ccc(OC(F)(F)F)cc2s1	inactive	–
Cc1[nH]c(=O)c(C#N)cc1-c1ccncc1	inactive	–
Cc1ccc2c(c1)C(=O)[C@@]1(O)CCN(c3ccccc3)C1=N2	–	14.9% (inactive)
CC(=O)Oc1ccccc1C(=O)O	inactive	–
CCOC(=O)C1=C[C@@]2(CC)CCCN3CCc4c(n1c1ccccc41)[C@H]32	–	3.36% [at 54.9 µM] (inactive)
Cc1ccccc1C(OCCN(C)C)c1ccccc1 (stereo not drawn)	inactive	–
O=C1CCC(N2C(=O)c3ccccc3C2=O)C(=O)N1 (stereo not drawn)	inactive	–
O=C1CCc2cc(OCCCCc3nnnn3C3CCCCC3)ccc2N1	inactive	–
O=c1[nH]cnc2[nH]ncc12	inactive	–

Test system: not listed separately
Test: qHTS for Inhibitors of ATXN expression: Validation of Cytotoxic Assay (AID 588349)
Conditions: cytotoxicity counter-screen for ATXN expression inhibitors, cell viability; series mostly up to 57.1 µM; activity change, negative = cytotoxicity: at the top concentration
Summary of the method: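 HEK293 cells treated with titrated compound for 72 hr at 37 degrees C; viability read as intracellular ATP by CellTiter Glo luminescence.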

SMILES	activity change, negative = cytotoxicity
O=c1n(CCCN2CCN(c3cccc(Cl)c3)CC2)nc2ccccn12	-8.37% (inactive)
C1COC(NC(C2CC2)C2CC2)=N1	1.34% (inactive)
Cc1cccc(-c2[nH]c(C(C)(C)C)nc2-c2ccc3nccnc3c2)n1	-26.8% (inactive)
Cn1cnc([N+](=O)[O-])c1Sc1ncnc2nc[nH]c12	-29.3% (inactive)
NS(=O)(=O)c1cc2c(cc1Cl)NC=NS2(=O)=O	-7.1% (inactive)
NC[C@H](O)c1ccc(O)c(O)c1	-17.8% (inactive)
N=c1nc(N2CCCCC2)cc(N)n1O	-6.76% (inactive)
CC(C)(Sc1ccc(CCN(CCCCC2CCCCC2)C(=O)NC2CCCCC2)cc1)C(=O)O	-9.58% (inactive)
C[C@]12CCC(=O)C=C1CC[C@@H]1[C@@H]2[C@@H](O)C[C@@]2(C)[C@H]1CC[C@]2(O)C(=O)CO	-6.59% (inactive)
Clc1cccc(Cl)c1NC1=NCCN1	-14.3% (inactive)
NC(N)=NC(=O)c1nc(Cl)c(N)nc1N	-10.5% (inactive)
O=C(O)COCCN1CCN(C(c2ccccc2)c2ccc(Cl)cc2)CC1 (stereo not drawn)	-14.3% (inactive)
O=NN(CCCl)C(=O)NCCCl	-5.77% (inactive)
NC(=O)c1cnccn1	-10.5% (inactive)
CCCC(CCC)C(=O)O	-2.56% (inactive)
CCOC(=O)C1=C[C@]2(CC)CCCN3CCc4c(n1c1ccccc41)[C@@H]32	-23.3% (inactive)
Nc1nc2ccc(OC(F)(F)F)cc2s1	-17.4% (inactive)
Cc1[nH]c(=O)c(C#N)cc1-c1ccncc1	-2.64% (inactive)
Nc1ncnc2nc(-c3ccc(N4CCOCC4)nc3)cc(-c3cccc(Br)c3)c12	7.47% (inactive)
CC(=O)Oc1ccccc1C(=O)O	-3.94% (inactive)
CCOC(=O)N1CCC(=C2c3ccc(Cl)cc3CCc3cccnc32)CC1	-7.38% (inactive)
Cc1ccccc1C(OCCN(C)C)c1ccccc1 (stereo not drawn)	-12.9% (inactive)
O=C1CCC(N2C(=O)c3ccccc3C2=O)C(=O)N1 (stereo not drawn)	-9.12% (inactive)
O=C1CCc2cc(OCCCCc3nnnn3C3CCCCC3)ccc2N1	-13.1% (inactive)
O=c1[nH]cnc2[nH]ncc12	-6.8% (inactive)

Test system: not listed separately
Test: qHTS for Inhibitors of ATXN expression: Validation (AID 588378); further: nearly all actives have a fitted effect of over 75% in size
Conditions: cell-based ATXN2 expression reporter assay, luminescence; series mostly up to 57.1 µM; activity change, negative = inhibition: at the top concentration
Summary of the method: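 HEK293 cells carrying ATXN2-firefly luciferase reporter, treated with compound 24 h at 37 °C. Viability read first by CellTiter-Fluor (405/525 nm), then reporter expression by Bright-Glo luminescence; controls were a known ATXN2 expression inhibitor and a luciferase inhibitor.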

SMILES	activity change, negative = inhibition
O=c1n(CCCN2CCN(c3cccc(Cl)c3)CC2)nc2ccccn12	-17.6% (inactive)
C1COC(NC(C2CC2)C2CC2)=N1	1.2% (inactive)
CC(C)C[C@H](NC(=O)[C@@H](O)[C@H](N)Cc1ccccc1)C(=O)O	-15.6% (inactive)
Cn1cnc([N+](=O)[O-])c1Sc1ncnc2nc[nH]c12	10.2% (inactive)
NS(=O)(=O)c1cc2c(cc1Cl)NC=NS2(=O)=O	0.531% (inactive)
NC[C@H](O)c1ccc(O)c(O)c1	-6.96% (inactive)
N=c1nc(N2CCCCC2)cc(N)n1O	-2.04% (inactive)
CC(C)(Sc1ccc(CCN(CCCCC2CCCCC2)C(=O)NC2CCCCC2)cc1)C(=O)O	-6.97% (inactive)
C[C@]12CCC(=O)C=C1CC[C@@H]1[C@@H]2[C@@H](O)C[C@@]2(C)[C@H]1CC[C@]2(O)C(=O)CO	-10% (inactive)
Clc1cccc(Cl)c1NC1=NCCN1	0.53% (inactive)
NC(N)=NC(=O)c1nc(Cl)c(N)nc1N	-4.7% (inactive)
O=C(O)COCCN1CCN(C(c2ccccc2)c2ccc(Cl)cc2)CC1 (stereo not drawn)	-7.9% (inactive)
O=NN(CCCl)C(=O)NCCCl	4.4% (inactive)
NC(=O)c1cnccn1	1.1% (inactive)
CCCC(CCC)C(=O)O	-5.02% (inactive)
CCOC(=O)C1=C[C@]2(CC)CCCN3CCc4c(n1c1ccccc41)[C@@H]32	-8.31% (inactive)
Nc1nc2ccc(OC(F)(F)F)cc2s1	50.9% (inactive)
Cc1[nH]c(=O)c(C#N)cc1-c1ccncc1	13.8% (inactive)
Nc1ncnc2nc(-c3ccc(N4CCOCC4)nc3)cc(-c3cccc(Br)c3)c12	8.93% (inactive)
CC(=O)Oc1ccccc1C(=O)O	2.18% (inactive)
CCOC(=O)N1CCC(=C2c3ccc(Cl)cc3CCc3cccnc32)CC1	-12.7% (inactive)
Cc1ccccc1C(OCCN(C)C)c1ccccc1 (stereo not drawn)	-13.2% (inactive)
O=C1CCC(N2C(=O)c3ccccc3C2=O)C(=O)N1 (stereo not drawn)	15.8% (inactive)
O=C1CCc2cc(OCCCCc3nnnn3C3CCCCC3)ccc2N1	-8.62% (inactive)
O=c1[nH]cnc2[nH]ncc12	1.97% (inactive)
